# Assay results taken from paper PMC7862700, “An all-to-all approach to the identification of sequence-specific readers for epigenetic DNA modifications on cytosine”.
# Assays:
# Assay in all cases: DAPPL (digital affinity profiling via proximity ligation, sequencing); 10 mM Tris-HCl pH 7.5, 50 mM NaCl, 1 mM DTT, 4% glycerol, room temperature, 30 min; GST-TFs on glutathione beads, 16-mer random dsDNA library, 0.1% formaldehyde crosslink after washing; high values mean tight binding
# FEV = biological target: T1, FEV (Homo sapiens, UniProt Q99581 1-238); settings: protein: recombinant; tags: N-terminal GST; dsDNA, one strand shown
# T1 sequence: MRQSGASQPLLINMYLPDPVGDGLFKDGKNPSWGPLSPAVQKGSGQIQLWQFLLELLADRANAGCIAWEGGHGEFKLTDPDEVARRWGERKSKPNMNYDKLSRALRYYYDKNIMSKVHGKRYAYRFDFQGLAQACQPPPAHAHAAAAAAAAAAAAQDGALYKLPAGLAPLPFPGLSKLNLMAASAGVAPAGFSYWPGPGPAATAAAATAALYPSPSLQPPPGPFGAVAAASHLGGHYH
# Procedure, shortened: (§1)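 Each value of binding signal is a hexamer's read frequency for a factor divided by the same hexamer's frequency in the tag-only sample. Barcoded, bead-captured GST fusions of human transcription factors made in yeast were pooled with that sample and incubated with 200 nmole of a random double-stranded 16-mer DNA library in Tris/NaCl/DTT/glycerol buffer at room temperature for 30 min. Washing, 0.1% formaldehyde crosslinking, proximity ligation, PCR and Illumina NextSeq500 sequencing followed.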
# ETV5 = ETV5 (Homo sapiens, UniProt P41161 1-510); settings: protein: recombinant; tags: N-terminal GST; dsDNA, one strand shown
# Chain of ETV5 (P41161 whole entry): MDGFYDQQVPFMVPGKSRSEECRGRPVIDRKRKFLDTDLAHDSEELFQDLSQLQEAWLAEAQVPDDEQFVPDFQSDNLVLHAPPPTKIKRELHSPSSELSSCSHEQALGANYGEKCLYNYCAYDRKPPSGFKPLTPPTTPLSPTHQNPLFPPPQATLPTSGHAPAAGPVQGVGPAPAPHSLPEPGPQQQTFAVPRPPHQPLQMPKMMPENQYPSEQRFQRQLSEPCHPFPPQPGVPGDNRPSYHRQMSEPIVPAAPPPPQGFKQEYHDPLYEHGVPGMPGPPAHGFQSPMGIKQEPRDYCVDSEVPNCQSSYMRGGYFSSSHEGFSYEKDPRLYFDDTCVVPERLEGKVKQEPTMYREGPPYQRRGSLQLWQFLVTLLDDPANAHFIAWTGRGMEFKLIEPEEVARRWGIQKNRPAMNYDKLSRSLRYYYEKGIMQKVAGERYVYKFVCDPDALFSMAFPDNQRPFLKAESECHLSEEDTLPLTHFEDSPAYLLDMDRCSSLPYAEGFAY
# Procedure, shortened: as §1
# HSF1 = HSF1 (Homo sapiens, UniProt Q00613 1-529); settings: protein: recombinant; tags: N-terminal GST; chain copies: 3; dsDNA, one strand shown
# Chain of HSF1 (Q00613 whole entry): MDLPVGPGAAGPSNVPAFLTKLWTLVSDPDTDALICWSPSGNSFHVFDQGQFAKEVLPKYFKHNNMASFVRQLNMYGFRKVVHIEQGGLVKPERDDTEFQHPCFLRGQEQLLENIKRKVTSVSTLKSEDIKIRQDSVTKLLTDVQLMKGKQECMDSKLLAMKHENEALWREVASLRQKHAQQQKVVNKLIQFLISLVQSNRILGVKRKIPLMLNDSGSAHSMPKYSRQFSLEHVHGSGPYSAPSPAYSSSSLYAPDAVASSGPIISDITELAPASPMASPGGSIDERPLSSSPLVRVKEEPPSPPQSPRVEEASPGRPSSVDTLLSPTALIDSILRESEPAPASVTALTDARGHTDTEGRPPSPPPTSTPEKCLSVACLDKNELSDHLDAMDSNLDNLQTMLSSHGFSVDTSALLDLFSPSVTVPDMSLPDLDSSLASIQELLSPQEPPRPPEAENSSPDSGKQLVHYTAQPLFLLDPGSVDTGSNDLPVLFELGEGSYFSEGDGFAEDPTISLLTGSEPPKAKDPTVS
# Procedure, shortened: as §1
# SPIC = biological target: T2, SPIC (Homo sapiens, UniProt Q8N5J4 1-248); settings: protein: recombinant; tags: N-terminal GST; dsDNA, one strand shown
# T2 sequence: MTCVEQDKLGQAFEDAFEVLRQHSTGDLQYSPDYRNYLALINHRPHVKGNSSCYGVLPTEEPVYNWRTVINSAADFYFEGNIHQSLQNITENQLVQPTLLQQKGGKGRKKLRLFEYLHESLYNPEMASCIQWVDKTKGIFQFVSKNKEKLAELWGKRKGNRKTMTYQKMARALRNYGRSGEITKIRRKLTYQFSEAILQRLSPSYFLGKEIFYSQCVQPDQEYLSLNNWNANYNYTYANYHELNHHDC
# Procedure, shortened: as §1
# ELF4 = ELF4 (Homo sapiens, UniProt Q99607 1-663); settings: protein: recombinant; tags: N-terminal GST; dsDNA, one strand shown
# Chain of ELF4 (Q99607 whole entry): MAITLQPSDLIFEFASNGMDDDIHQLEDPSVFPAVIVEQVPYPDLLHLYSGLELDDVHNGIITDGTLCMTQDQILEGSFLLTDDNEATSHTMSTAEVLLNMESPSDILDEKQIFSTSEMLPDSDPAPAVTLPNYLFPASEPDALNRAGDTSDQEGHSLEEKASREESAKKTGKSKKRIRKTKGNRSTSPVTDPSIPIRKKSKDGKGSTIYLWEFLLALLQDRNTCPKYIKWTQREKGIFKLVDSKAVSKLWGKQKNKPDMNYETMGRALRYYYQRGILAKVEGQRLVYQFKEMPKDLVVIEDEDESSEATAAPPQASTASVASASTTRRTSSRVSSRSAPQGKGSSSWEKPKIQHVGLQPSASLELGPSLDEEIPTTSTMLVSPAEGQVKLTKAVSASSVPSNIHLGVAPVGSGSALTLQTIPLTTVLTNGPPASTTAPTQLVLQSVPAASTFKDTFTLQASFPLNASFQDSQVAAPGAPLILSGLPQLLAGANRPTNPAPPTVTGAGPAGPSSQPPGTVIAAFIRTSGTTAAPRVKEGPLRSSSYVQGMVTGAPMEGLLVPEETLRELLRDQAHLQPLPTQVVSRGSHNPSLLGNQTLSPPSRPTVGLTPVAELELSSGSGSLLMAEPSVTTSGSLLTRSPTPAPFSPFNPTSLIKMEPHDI
# Procedure, shortened: as §1
# ELK4 = biological target: T3, ELK4 (Homo sapiens, UniProt P28324-2 1-405); settings: protein: recombinant; tags: N-terminal GST; dsDNA, one strand shown
# T3 sequence: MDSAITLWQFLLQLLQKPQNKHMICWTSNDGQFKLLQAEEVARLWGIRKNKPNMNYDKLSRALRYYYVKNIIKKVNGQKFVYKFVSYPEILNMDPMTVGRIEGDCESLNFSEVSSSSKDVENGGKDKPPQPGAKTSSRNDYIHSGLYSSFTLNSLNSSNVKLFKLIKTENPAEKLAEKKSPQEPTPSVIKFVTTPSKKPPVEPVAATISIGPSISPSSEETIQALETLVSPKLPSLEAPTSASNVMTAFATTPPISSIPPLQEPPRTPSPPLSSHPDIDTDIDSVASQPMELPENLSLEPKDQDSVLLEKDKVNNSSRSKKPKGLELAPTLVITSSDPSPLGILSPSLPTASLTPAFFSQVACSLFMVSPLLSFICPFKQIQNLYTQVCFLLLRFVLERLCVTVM
# Procedure, shortened: as §1
# ETV2 = biological target: T4, ETV2 (Homo sapiens, UniProt O00321 1-342); settings: protein: recombinant; tags: N-terminal GST; dsDNA, one strand shown
# T4 sequence: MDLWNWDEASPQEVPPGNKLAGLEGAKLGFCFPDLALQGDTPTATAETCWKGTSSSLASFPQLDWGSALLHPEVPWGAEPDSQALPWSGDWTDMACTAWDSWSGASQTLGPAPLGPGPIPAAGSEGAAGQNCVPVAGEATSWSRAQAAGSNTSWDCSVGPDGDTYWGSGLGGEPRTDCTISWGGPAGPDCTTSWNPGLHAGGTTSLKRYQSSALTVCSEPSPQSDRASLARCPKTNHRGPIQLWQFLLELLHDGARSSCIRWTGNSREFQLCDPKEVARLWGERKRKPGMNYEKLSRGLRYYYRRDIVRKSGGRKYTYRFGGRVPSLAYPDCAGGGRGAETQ
# Procedure, shortened: as §1
# ELF3 = biological target: T5, ELF3 (Homo sapiens, UniProt P78545 1-371); settings: protein: recombinant; tags: N-terminal GST; dsDNA, one strand shown
# T5 sequence: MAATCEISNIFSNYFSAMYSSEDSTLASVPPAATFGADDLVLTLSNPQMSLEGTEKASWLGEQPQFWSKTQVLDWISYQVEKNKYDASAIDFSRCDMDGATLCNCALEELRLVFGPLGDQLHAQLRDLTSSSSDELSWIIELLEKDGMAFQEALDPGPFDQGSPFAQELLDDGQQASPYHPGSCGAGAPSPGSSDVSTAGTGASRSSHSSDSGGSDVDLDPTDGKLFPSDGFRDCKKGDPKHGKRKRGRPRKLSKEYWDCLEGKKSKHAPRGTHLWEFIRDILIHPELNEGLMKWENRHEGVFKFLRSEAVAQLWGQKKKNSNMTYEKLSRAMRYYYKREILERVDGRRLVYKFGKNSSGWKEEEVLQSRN
# Procedure, shortened: as §1
# CRX = CRX (Homo sapiens, UniProt O43186 1-299); settings: protein: recombinant; tags: N-terminal GST; dsDNA, one strand shown
# Chain of CRX (O43186 whole entry): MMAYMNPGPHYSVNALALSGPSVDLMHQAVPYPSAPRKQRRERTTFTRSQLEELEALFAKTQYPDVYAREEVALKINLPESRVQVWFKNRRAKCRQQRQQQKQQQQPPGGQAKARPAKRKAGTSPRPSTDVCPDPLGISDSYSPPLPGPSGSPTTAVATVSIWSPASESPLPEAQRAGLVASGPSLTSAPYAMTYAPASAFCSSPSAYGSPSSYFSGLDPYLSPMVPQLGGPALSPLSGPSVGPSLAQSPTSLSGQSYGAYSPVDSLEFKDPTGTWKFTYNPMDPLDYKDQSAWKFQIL
# Procedure, shortened: as §1
# ETV1 = ETV1 (Homo sapiens, UniProt P50549 1-477); settings: protein: recombinant; tags: N-terminal GST; dsDNA, one strand shown
# Chain of ETV1 (P50549 whole entry): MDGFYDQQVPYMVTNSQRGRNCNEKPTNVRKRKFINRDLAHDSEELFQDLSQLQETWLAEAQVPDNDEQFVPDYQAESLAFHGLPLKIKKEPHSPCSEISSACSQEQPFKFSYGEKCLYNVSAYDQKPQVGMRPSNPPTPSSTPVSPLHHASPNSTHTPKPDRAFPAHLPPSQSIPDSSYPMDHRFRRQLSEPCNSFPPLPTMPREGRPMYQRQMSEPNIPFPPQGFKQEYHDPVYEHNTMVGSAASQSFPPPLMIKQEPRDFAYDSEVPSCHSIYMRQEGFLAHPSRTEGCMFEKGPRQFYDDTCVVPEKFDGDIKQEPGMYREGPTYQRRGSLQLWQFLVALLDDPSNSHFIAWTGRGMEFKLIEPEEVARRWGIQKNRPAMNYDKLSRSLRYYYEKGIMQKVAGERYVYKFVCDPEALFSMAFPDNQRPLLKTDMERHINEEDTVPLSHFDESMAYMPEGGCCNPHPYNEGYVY
# Procedure, shortened: as §1
# ERF = biological target: T6, ERF (Homo sapiens, UniProt P50548 1-548); settings: protein: recombinant; tags: N-terminal GST; dsDNA, one strand shown
# T6 sequence: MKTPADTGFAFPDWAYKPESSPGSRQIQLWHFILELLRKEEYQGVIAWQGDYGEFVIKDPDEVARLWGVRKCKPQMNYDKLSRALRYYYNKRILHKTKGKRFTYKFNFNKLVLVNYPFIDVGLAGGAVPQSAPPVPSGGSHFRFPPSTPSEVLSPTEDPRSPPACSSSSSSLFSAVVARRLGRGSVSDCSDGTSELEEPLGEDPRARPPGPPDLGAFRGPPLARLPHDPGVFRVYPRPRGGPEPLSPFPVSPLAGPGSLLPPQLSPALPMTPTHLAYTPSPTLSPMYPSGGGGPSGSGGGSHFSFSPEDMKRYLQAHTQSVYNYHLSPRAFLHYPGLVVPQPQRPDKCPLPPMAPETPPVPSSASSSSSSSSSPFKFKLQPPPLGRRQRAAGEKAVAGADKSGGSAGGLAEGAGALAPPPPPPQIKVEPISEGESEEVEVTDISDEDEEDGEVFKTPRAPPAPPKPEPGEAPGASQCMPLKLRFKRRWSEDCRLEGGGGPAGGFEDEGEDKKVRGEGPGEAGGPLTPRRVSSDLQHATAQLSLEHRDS
# Procedure, shortened: as §1
# ETV3L = biological target: T7, ETV3L (Homo sapiens, UniProt Q6ZN32 1-361); settings: protein: recombinant; tags: N-terminal GST; dsDNA, one strand shown
# T7 sequence: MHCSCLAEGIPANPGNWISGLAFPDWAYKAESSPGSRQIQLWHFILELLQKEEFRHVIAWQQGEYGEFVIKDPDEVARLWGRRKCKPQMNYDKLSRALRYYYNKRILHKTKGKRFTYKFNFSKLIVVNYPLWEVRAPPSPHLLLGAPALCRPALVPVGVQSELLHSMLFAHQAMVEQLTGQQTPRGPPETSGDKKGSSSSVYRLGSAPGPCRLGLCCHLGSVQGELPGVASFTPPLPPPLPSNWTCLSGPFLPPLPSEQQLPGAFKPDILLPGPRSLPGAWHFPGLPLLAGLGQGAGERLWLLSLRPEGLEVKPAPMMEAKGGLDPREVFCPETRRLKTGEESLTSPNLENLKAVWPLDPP
# Procedure, shortened: as §1
# ETS2 = biological target: T8, ETS2 (Homo sapiens, UniProt P15036 1-469); settings: protein: recombinant; tags: N-terminal GST; dsDNA, one strand shown
# T8 sequence: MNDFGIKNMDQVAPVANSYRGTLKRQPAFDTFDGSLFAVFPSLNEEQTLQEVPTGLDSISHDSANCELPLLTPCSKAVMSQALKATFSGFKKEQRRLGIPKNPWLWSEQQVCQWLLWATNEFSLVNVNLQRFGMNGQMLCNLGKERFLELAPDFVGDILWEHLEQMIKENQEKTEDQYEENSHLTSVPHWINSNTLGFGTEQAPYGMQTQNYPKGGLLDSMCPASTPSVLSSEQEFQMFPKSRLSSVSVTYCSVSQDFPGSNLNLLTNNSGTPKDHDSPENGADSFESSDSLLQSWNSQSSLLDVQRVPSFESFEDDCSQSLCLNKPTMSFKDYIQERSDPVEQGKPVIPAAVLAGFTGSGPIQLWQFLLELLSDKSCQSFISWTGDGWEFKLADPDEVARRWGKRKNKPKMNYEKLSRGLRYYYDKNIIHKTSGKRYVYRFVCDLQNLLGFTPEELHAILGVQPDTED
# Procedure, shortened: as §1
# SPDEF = biological target: T9, SPDEF (Homo sapiens, UniProt O95238 1-335); settings: protein: recombinant; tags: N-terminal GST; dsDNA, one strand shown
# T9 sequence: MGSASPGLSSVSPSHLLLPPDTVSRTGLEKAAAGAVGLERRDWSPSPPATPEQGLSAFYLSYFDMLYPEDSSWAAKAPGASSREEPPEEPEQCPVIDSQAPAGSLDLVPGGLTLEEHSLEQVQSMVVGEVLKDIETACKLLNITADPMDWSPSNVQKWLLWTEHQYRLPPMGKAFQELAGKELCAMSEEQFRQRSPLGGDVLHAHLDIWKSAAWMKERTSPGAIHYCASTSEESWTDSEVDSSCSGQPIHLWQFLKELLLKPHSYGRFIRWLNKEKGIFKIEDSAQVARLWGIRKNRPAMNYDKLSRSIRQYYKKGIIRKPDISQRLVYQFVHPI
# Procedure, shortened: as §1
# ETV7 = biological target: T10, ETV7 (Homo sapiens, UniProt Q9Y603 1-341); settings: protein: recombinant; tags: N-terminal GST; dsDNA, one strand shown
# T10 sequence: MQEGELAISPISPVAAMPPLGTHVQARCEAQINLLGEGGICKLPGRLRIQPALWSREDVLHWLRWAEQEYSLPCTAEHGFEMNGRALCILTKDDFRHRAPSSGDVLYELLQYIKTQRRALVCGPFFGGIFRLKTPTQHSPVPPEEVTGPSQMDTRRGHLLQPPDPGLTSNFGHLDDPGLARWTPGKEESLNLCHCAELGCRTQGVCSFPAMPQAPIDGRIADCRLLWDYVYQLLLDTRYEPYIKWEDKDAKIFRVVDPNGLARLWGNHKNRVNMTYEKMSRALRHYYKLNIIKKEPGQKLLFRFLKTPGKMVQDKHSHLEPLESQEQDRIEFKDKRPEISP
# Procedure, shortened: as §1
# ELF5 = biological target: T11, ELF5 (Homo sapiens, UniProt Q9UKW6-2 1-255); settings: protein: recombinant; tags: N-terminal GST; dsDNA, one strand shown
# T11 sequence: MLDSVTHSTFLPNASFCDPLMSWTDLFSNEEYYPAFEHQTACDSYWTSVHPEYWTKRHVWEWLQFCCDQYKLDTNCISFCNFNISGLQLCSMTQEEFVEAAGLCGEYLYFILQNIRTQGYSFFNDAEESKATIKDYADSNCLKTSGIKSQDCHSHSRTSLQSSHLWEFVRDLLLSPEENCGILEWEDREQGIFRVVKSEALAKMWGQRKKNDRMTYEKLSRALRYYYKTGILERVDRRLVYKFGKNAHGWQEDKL
# Procedure, shortened: as §1
# ETV3 = biological target: T12, ETV3 (Homo sapiens, UniProt P41162-2 1-143); settings: protein: recombinant; tags: N-terminal GST; dsDNA, one strand shown
# T12 sequence: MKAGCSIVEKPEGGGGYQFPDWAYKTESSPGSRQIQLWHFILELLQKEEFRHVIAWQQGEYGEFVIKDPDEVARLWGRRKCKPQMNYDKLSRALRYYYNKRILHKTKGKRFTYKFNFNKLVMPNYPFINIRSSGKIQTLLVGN
# Procedure, shortened: as §1
# ETV6 = ETV6 (Homo sapiens, UniProt P41212 1-452); settings: protein: recombinant; tags: N-terminal GST; dsDNA, one strand shown
# Chain of ETV6 (P41212 whole entry): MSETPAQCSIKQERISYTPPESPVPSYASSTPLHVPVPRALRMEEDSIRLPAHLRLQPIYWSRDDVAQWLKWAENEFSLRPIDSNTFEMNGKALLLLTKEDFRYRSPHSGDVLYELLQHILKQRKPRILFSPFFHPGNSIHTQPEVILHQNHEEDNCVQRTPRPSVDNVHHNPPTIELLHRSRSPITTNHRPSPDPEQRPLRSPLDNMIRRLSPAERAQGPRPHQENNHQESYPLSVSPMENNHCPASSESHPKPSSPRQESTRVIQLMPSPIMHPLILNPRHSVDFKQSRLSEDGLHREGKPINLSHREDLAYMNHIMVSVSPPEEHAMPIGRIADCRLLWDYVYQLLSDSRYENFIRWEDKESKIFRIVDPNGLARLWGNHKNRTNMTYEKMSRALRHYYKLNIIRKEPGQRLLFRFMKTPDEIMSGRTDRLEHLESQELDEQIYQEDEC
# Procedure, shortened: as §1
sequence,measurement,setting,value
AGAAAT,binding signal,FEV,"1.12 fold enrichment (6-mer frequency, TF over GST control)"
same,binding signal,ETV5,"1.17 fold enrichment (6-mer frequency, TF over GST control)"
same,binding signal,HSF1,"2.04 fold enrichment (6-mer frequency, TF over GST control)"
same,binding signal,SPIC,"1.22 fold enrichment (6-mer frequency, TF over GST control)"
same,binding signal,ELF4,"1.15 fold enrichment (6-mer frequency, TF over GST control)"
same,binding signal,ELK4,"1.03 fold enrichment (6-mer frequency, TF over GST control)"
same,binding signal,ETV2,"1.19 fold enrichment (6-mer frequency, TF over GST control)"
same,binding signal,ELF3,"1.2 fold enrichment (6-mer frequency, TF over GST control)"
same,binding signal,CRX,"1.35 fold enrichment (6-mer frequency, TF over GST control)"
same,binding signal,ETV1,"1.13 fold enrichment (6-mer frequency, TF over GST control)"
same,binding signal,ERF,"1.13 fold enrichment (6-mer frequency, TF over GST control)"
same,binding signal,ETV3L,"1.17 fold enrichment (6-mer frequency, TF over GST control)"
same,binding signal,ETS2,"1.21 fold enrichment (6-mer frequency, TF over GST control)"
same,binding signal,SPDEF,"1.03 fold enrichment (6-mer frequency, TF over GST control)"
same,binding signal,ETV7,"1.21 fold enrichment (6-mer frequency, TF over GST control)"
same,binding signal,ELF5,"1.15 fold enrichment (6-mer frequency, TF over GST control)"
same,binding signal,ETV3,"1.09 fold enrichment (6-mer frequency, TF over GST control)"
same,binding signal,ETV6,"1.18 fold enrichment (6-mer frequency, TF over GST control)"
